Only some compounds are listed: those with a hit (about 3.5% of all), similar ones and a draw of the others.
TMEM16A act – mouse TMEM16A channel activation, primary screen. Q8BHY3. HEK293 TMEM16A/YFP-H148Q/I152L, iodide quench fluorescence; stronger effect = lower value. B-score at 10 µM. 340,000 compounds, 0.3% hits;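 active = fluorescence-ratio B-score plate-corrected deviation score at least 3 library SD below zero, with starting fluorescence score within 5 deviations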;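 note: channel opened by trigger with iodide after compound preincubation; score built on the fluorescence ratio of max minus min over baseline; more negative score means more quench and so TMEM16A activation or potentiation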
Target sequence (Q8BHY3 whole entry, looked up): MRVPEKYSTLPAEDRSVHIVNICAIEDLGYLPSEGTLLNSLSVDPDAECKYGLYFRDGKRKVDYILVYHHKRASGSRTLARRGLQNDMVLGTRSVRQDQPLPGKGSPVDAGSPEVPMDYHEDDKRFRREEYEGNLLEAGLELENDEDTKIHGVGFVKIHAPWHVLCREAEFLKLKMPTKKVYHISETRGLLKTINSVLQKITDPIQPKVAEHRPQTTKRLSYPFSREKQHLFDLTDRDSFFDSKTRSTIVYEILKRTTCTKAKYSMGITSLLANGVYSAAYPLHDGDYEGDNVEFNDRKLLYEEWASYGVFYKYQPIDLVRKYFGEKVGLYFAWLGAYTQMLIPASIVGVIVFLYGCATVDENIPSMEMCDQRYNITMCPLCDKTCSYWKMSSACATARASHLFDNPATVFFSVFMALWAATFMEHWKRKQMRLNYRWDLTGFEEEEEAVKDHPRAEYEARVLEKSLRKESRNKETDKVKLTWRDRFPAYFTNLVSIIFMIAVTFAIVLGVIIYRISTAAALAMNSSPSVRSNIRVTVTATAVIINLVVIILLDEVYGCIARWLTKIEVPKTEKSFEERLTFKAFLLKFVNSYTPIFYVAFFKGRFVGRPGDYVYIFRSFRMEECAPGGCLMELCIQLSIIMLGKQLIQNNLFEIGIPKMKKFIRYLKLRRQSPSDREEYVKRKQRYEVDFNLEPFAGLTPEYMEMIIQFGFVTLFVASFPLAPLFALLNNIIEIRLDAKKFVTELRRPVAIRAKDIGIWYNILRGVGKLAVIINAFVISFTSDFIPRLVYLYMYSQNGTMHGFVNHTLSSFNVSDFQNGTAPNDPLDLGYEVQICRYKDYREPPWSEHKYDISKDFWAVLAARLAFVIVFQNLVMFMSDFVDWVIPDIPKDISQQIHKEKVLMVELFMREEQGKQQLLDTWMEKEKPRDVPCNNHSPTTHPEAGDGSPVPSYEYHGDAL
KCNK3 block – human KCNK3 channel inhibition, primary screen | CHO-KCNK3 thallium flux, FluxOR fluorescence; stronger effect = lower value | B-score at 10 µM | 340,000 compounds, 0.84% hits;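 active = B-score under library mean minus 4 SD, starting fluorescence ratio at most library mean plus 5 SD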;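 note: more negative B-score means stronger inhibition of thallium flux through KCNK3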
TMEM16A inh – mouse TMEM16A channel inhibition, primary screen | Q8BHY3 | HEK293 TMEM16A/YFP iodide influx fluorescence, ionomycin | AID 588511 | normalized B-score (activity score, 25-100; higher = stronger inhibition) at 10 µM | 310,000 compounds, 1.2% hits;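 active = ratio plate-corrected score three or more library SD toward inhibition, starting fluorescence score within five deviations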;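 note: score derived from kinetic fluorescence span divided by baseline fluorescence per well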
Kir21 inh – inhibitors of mouse Kir2.1 inward-rectifier potassium channel; B-score at 10 µM; P35561; HEK293-Kir2.1, FluxOR thallium flux fluorescence; stronger effect = lower value; 310,000 compounds, 0.85% hits;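 active = fluorescence ratio B-score at or below minus 3 SD of library scores, with starting-brightness B-score within 2 SD, cut at about -4.2 in these data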;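 note: channel flux triggered by added potassium and thallium sulfate stimulus; B-score of peak minus minimum fluorescence over baseline after thallium stimulus; more negative B-score means stronger Kir2.1 block with less thallium influx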
KCNK9 block – human KCNK9 channel inhibition; Q9NPC2; HEK293 KCNK9, FluxOR thallium flux fluorescence; stronger effect = lower value; 310,000 compounds, 1.2% hits; B-score at 10 µM; AID 488922;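 active = ratio B-score over 3 SD below the library mean, with starting fluorescence within 5 SD of its mean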;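 note: negative B-score means less thallium flux so channel inhibition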
* hit, by the source's call; i = inactive; x = not tested or not shown.

SMILES	TMEM16A act	KCNK3 block	TMEM16A inh	Kir21 inh	KCNK9 block
CCOC(=O)CN1C(=O)N[C@@H](CCc2ccccc2)[C@H](C(=O)OC)[C@H]1C	i	i	i	0.06	i
O=C(Nc1ccccc1NC(=O)c1ccccc1F)c1ccccc1F	i	i	i	-0.19	i
O=S(=O)(NNc1ncc(C(F)(F)F)cc1Cl)c1ccc(F)cc1F	i	i	x	x	x
Cc1cc(C)cc(OCC(=O)N2CCc3ccccc3C2)c1	i	i	i	-1.5	i
Cc1onc(-c2ccccc2Cl)c1C(=O)N(C)C1CCCCC1	i	i	i	-0.33	i
CN1C[C@@H]2[C@@H]3C(=O)N(C)C(=O)[C@@H]3[C@](Cc3ccccc3)(C1=O)N2C(=O)c1ccccc1	i	i	x	x	x
Nc1nc2ccccc2n1CCOc1ccc(Br)cc1	i	i	i	-11*	i
Cc1ccc2[nH]c(=O)c(CN(CCc3ccccc3)C(c3nnnn3Cc3ccco3)C(C)C)cc2c1 (configuration not stated)	i	-8.9*	i	0.52	i
CC1CC(C)CN(C(=O)/C(=C\c2ccccc2)c2ccccc2)C1 (configuration not stated)	i	i	i	1.1	i
O=C(CCc1cccc(Cl)c1)N1CCCC(Nc2ccccc2)C1 (configuration not stated)	i	i	i	-6.9*	i
Cc1ccc(-c2nc(CS(=O)(=O)CC(=O)N3CCCCCC3)c(C)o2)cc1	i	i	i	0.19	i
CCc1ccc2c(CN3CCN(Cc4ccccc4)CC3)cc(=O)oc2c1	i	i	i	-5.2*	i
O=S(=O)(c1ccc(Cl)cc1)N1CCCc2ccccc21	i	i	i	-4.6*	i
COc1cc(S(=O)(=O)Nc2cccc(C(=O)O)c2)c(OC)cc1Cl	i	i	i	-0.46	i
COc1ccccc1CNS(=O)(=O)c1cc(C)ccc1OC	i	i	i	-5.6*	i
CN=C1c2cc3cc(OC)ccc3n2CCN1Cc1ccccc1	i	i	x	-3.2	i
COc1cc(/C=C2/C(=O)NN(c3cccc(C)c3)C2=O)cc([N+](=O)[O-])c1O	i	i	i	0.45	i
Cc1ccc(S(=O)(=O)Nc2cc(C)c(O)cc2C)cc1	i	i	i	-4.9*	i
Cc1cccc(CS(=O)(=O)c2nnc([C@H](Cc3ccccc3)NC(=O)OC(C)(C)C)o2)c1	i	i	i	-8.1*	i
COc1ccc(-c2nc(CSCC(=O)NCc3ccco3)c(C)o2)cc1	i	i	100*	-0.29	i
C[C@]12CC[C@@H]3c4cc(O)c(O)cc4CC[C@H]3[C@@H]1CC[C@@H]2O	i	i	i	-0.79	i
Cc1cc(C)n(C(=O)/C(C#N)=N/Nc2cc(Cl)cc(Cl)c2)n1	i	i	100*	-1.6	i
CC(=O)/C=C1/C(=O)Nc2ccccc21	i	i	i	-5.2*	i
CCn1c(=NC(=O)c2cccc(N3C(=O)CCC3=O)c2)sc2c(OC)ccc(OC)c21	-6.4*	i	i	1.1	i
O=C1CCCCC1Nc1ccc2ccccc2c1 (configuration not stated)	i	i	x	x	x
SMILES	TMEM16A act	KCNK3 block	TMEM16A inh	Kir21 inh	KCNK9 block
COc1ccc(C(C)NCCC(c2ccc(OC(C)C)cc2)c2ccccc2OC)cc1 (configuration not stated)	i	i	i	-6.6*	i
CC(C)Oc1ccc(CN2CCCC(CO)(Cc3ccccc3)C2)cc1CO (configuration not stated)	i	i	i	-1.4	i
Cc1ccc(-c2nnc(N3CCN(C(=O)Cn4c(=O)n(C)c5ccccc54)CC3)c3ccccc23)cc1	i	i	i	-0.52	i
O=C(CC(=O)Nc1cccc(Cl)c1Cl)Nc1cccc(Cl)c1Cl	i	i	i	0.48	i
CCOc1ccc(CCNC(=O)COC(=O)c2cccc(S(=O)(=O)N3CCCCC3)c2)cc1OCC	i	i	i	0.17	-7.9*
CC1CCN(c2nc(CN3CCCCC3)nc3scc(-c4ccccc4)c23)CC1	i	i	i	-7.6*	i
C[C@H]1CN(CCc2ccccc2)C(=O)[C@@H]1CC(=O)NCc1ccccc1	i	i	i	1.3	i
O=[N+]([O-])c1ccc(Cl)c(S(=O)(=O)/N=C(/c2ccccc2)N2CCOCC2)c1	i	i	i	-0.83	i
Oc1ccc(Nc2nc(NCC3CCCO3)c3ccccc3n2)cc1 (configuration not stated)	i	i	x	-7.8*	i
COc1ccc(C(=O)C2CCN(C(=S)NCCc3ccc(OC)c(OC)c3)CC2)cc1	i	i	i	-0.75	i
Cc1ccsc1C(=O)OC(C)C(=O)NC1CCCCC1C (configuration not stated)	i	i	x	x	x
CC(C)(C)OC(=O)C[C@H]1C/C=C\C[C@H](CC(=O)NCCO)C(=O)N[C@@H](Cc2ccccc2)COC1=O	i	i	x	x	x
O=C(NCc1nnc(SCc2ccc(F)cc2)n1-c1ccc(F)cc1)C12CC3CC(CC(C3)C1)C2	i	i	i	-1	i
N#Cc1cccc(NC(=O)COc2ccc(-n3ccnc3)cc2)c1	i	i	25*	-0.03	i
O=C(O)c1cccc(Cn2c(Cl)c(/C=N/NC(=O)c3ccccc3Cl)sc2=O)c1	i	i	i	0.02	i
O=C(COC(=O)c1ccc(S(=O)(=O)Nc2ccccc2)cc1)NCCC1=CCCCC1	i	i	i	-0.4	i
CCc1cc2cc(C)ccc2nc1SCC(=O)N1CCN(C(=O)c2ccco2)CC1	i	i	i	x	x
CC(NC(=O)CCC(=O)c1ccccc1)c1ccc(F)cc1 (configuration not stated)	i	i	i	-0.61	i
Cc1ccc(C)c(OCCC(=O)NNC(=O)c2cc(C)oc2C)c1	i	i	x	x	x
c1ccc(CSc2nnc3c4ccccc4c4ccccc4c3n2)cc1	x	x	i	0.4	i
Oc1ccc(CN2CCc3ccccc3C2)c2cccnc12	i	i	i	-10*	i
Cc1ccc(-c2nn(-c3ccccc3)cc2/C=N/NC(=O)c2ccc(Br)o2)cc1	i	i	100*	x	x
